Source: PubChem BioAssay
An excerpt weighted towards active compounds, which were near 4.8% of everything screened.
NR1D1 modulator – modulators of Rev-erb alpha DNA binding, primary screen, biochemical, FITC-DNA, fluorescence polarization, uHTS; actives 0.79% (n = 370,000); Nuclear receptor subfamily 1 group D member 1 (Homo sapiens), P20393; activity, % at 10 µM; AID 1259318, 2017; Rev-erbα–FITC-DNA binding, 90 min;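 active means activity above about 14%, limit read from the data; passing the limit was not always enough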;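 further: 0% = DMSO wells with 35 nM protein and 100% = DMSO wells with 750 nM protein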
ssDAF-12 act – S. stercoralis DAF-12 nuclear receptor activators, primary screen, cell-based, luminescence, HEK293, GRIP1 co-expression, lit1-tk-luc; Nuclear hormone receptor DAF-12 (Strongyloides stercoralis); activation, % at 6.8 µM; HEK293 ssDAF-12/GRIP1 lit1-tk-luc reporter; % of 3 µM dafachronic acid response; actives 1% (n = 370,000);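 active means activation above the mean over all tested compounds plus 3 SD, cut at about 0.9% in these data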;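 further: 0% = DMSO-only wells and 100% = 3 µM delta7-dafachronic acid wells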
hcDAF12 agonist – H. contortus DAF-12 nuclear receptor activators, primary screen, cell-based, luminescence, HEK293, lit1-tk-luc reporter; HEK293 hcDAF-12 lit1-tk-luc reporter; 0% DMSO, 100% Δ7-dafachronic acid; actives 1.4% (n = 370,000); activation, % at 6.8 µM;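 active means activation above the mean of all tested compounds plus 3 SD, cut at about 5.5% in these data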;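 further: 100% = response to 3 µM Δ7-dafachronic acid high control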
DAX1 inh-1 – DAX1 (NR0B1) inhibitors on StAR promoter, primary screen, cell-based, luminescence, SF-1 (NR5A1), full-length DAX-1 | HEK293T StAR-luciferase reporter, SF-1/DAX-1 repression relief | inhibition, % at 6.8 µM | actives 1.1% (n = 370,000);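 active means inhibition above the mean over all tested compounds plus 3 SD, cut at about 3.6% in these data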;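 further: 0% = DAX-1 cells with DMSO and 100% = cells lacking DAX-1 with DMSO; higher inhibition means more luminescence from relief of DAX-1 repression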
hgDAF12 agonist – H. glycines DAF-12 receptor agonists, primary screen, cell-based, luminescence, HEK293, GAL4 fusion, UAS-luciferase | activation, % at 6.8 µM | Nuclear hormone receptor DAF-12 (Heterodera glycines), GAL4 fusion | actives 1.8% (n = 370,000) | AID 687014, 2013 | HEK293 GAL4-hgDAF12 UAS-luciferase reporter, agonist luminescence; normalized to butyrate control;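 active means activation above a cutoff set at the mean of all screened compounds plus 3 SD, cut at about 10% in these data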;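 further: 0% = DMSO wells and 100% = sodium butyrate wells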
DAX1 inh-2 – DAX1 (NR0B1) inhibitors, primary screen, cell-based, HEK293, Gal4-DAX1, luciferase luminescence; Nuclear receptor subfamily 0 group B member 1 (Homo sapiens), P51843; HEK293 Gal4-DAX1 luciferase reporter; inhibition, % at 6.75 µM; actives 0.99% (n = 340,000); AID 504766, 2011;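 active means inhibition above the mean over all tested compounds plus 3 SD, cut at about 4.2% in these data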;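 further: 0% = DAX1-transfected cells with DMSO and 100% = empty-vector control cells with DMSO; inhibition shows as a rise in luminescence from relieved DAX1 repression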
Target sequence (P51843 207-470 limits assumed): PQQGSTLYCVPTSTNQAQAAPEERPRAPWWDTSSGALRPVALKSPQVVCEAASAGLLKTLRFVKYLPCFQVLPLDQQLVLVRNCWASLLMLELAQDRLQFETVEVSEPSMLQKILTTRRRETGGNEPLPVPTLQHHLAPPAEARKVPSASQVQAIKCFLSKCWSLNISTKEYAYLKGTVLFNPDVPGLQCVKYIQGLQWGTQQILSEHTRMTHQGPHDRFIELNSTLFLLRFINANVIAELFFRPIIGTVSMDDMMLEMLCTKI
DAX1 conf – DAX1 (NR0B1) inhibitors relieving SF-1 repression, confirmation, cell-based, luminescence, HEK293T, full-length DAX-1, SF-1 activated StAR promoter. shares compounds with DAX1 inh-1. HEK293T StAR-promoter luciferase reporter, SF-1/DAX-1 repression. inhibition, % at 6.8 µM. actives 87% (n = 2,400);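 active means inhibition above the average of every tested compound plus 3 SD, cut at about 3.8% in these data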;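 further: 0% = DAX-1 cells with DMSO and 100% = no DAX-1 control cells with DMSO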
Target sequence (P51843 whole entry, looked up): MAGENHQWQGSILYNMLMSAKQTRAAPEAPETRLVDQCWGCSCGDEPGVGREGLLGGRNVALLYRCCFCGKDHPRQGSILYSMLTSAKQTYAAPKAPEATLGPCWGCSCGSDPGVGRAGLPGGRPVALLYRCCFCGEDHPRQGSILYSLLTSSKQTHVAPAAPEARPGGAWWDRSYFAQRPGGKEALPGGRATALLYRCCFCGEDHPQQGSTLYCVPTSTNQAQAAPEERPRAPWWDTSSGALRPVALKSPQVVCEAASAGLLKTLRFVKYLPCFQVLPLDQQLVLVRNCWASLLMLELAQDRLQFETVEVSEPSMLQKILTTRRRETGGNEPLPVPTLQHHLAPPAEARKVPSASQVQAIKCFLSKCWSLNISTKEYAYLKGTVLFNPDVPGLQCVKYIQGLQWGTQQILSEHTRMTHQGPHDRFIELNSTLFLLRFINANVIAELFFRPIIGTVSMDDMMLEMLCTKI
SF1 AF2mut Luc – StAR reporter signal changes without DAX1, counter-screen for DAX1 inhibitor project, cell-based, luminescence, AF-2 mutant SF-1, transactivation | shares compounds with DAX1 inh-1 | HEK293 StAR-luciferase, SF-1 AF2 mutant | inhibition, % at 6.8 µM | actives 78% (n = 2,400) | AID 652136, 2013;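 active means inhibition above the mean of all tested compounds plus 3 SD, cut at about 3% in these data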;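 further: 0% = DAX-1 transfected cells with DMSO and 100% = cells without DAX-1 with DMSO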
* = called active by the depositor; . = no result given.

SMILES	NR1D1 modulator	ssDAF-12 act	hcDAF12 agonist	DAX1 inh-1	hgDAF12 agonist	DAX1 inh-2	DAX1 conf	SF1 AF2mut Luc
O=c1[nH]c2ccccc2nc1/C=C/c1ccc(Cl)cc1	1.5	-0.7	-0.5	0.7	2.2	1.3	.	.
S=C(Nc1ccccc1)Nc1nc2ccccc2n1CCOc1ccc(Br)cc1	2.2	-1.1	-0.8	-0.3	-2.4	0.5	.	.
O=C(NCc1ccccc1)[C@@H]1CCCN1C(=O)[C@H]1CCCN1C(=O)C1CCCCC1	-0.7	-1.3	-1.9	-1.1	-0.6	.	.	.
N/C(=N\OC(=O)c1ccc(Cl)cc1)c1ccn[nH]1	-4.0	0.2	4.8	14.9*	9.7	-1.3	12.6*	7.8*
O=C(O)c1cccc(Nc2nc3ccccc3nc2NS(=O)(=O)c2ccc(F)cc2)c1	6.3	0.1	0.3	6.6*	1.6	-0.8	2.7	3.9*
COc1cc2cc(C(=O)NC(C)c3cccc4ccccc34)c(N)nc2cc1OC (stereo not given)	0.7	-1.4	-2.9	5.1*	1.9	.	2.3	-1.1
CCN(CC)C(=O)CC[C@H]1CC[C@]2(CCCN(C(=O)C(C)(C)C)C2)O1	-4.8	-1.0	0.0	0.8	-3.1	.	.	.
CC(=O)Nc1ccc(-c2csc(-c3cccnc3)n2)cc1	13.0	0.5	2.9	1.2	10.7*	2.0	.	.
Cn1c(NC(=O)c2ccccc2)nc(Cc2ccccc2)c1-c1ccccc1	-10.0	-1.5	-0.7	-0.7	-1.6	.	.	.
O=C(Nc1ccc(F)cc1F)c1csc(-c2cccs2)n1	4.2	2.1*	5.1	7.0*	12.7*	2.8	9.3*	6.7*
O=C(Nc1ccc(C(=O)N2CCCCC2)cc1)C1=CSCCO1	8.8	0.9	1.1	6.2*	5.4	3.4	4.7*	1.6
Cc1cc(C)nc(NC(=S)N2CCN(c3ncc(C(F)(F)F)cc3Cl)CC2)c1	-0.1	-2.0	-2.8	.	-0.9	.	.	.
COc1ccc(NC(=S)NNC(=O)CCn2cc([N+](=O)[O-])cn2)cc1	0.5	-0.2	-1.2	0.0	-1.1	0.6	.	.
COc1ccc(C2CC(C(F)(F)F)n3ncc(C(=O)NCC4CCCO4)c3N2)cc1OC (stereo not given)	-4.7	-1.0	-2.2	0.5	-1.2	2.3	.	.
N#CC(=C(O)CN1CCN(c2ccccc2F)CC1)c1nc(-c2ccccc2)cs1	5.3	-1.1	-1.4	-1.3	-0.1	-0.3	.	.
Cc1cc(C)cc(Nc2ccc(C(=O)O)cc2N)c1	-7.5	-1.1	0.4	-0.2	2.4	-2.9	.	.
COc1cc(=O)oc(C=O)c1C	5.9	-0.3	-3.0	-0.3	2.7	.	.	.
O=C1C(=NO)CCCc2ccccc21	-4.5	-0.9	-1.7	-1.2	0.7	1.8	.	.
COc1ccc(Cc2c(-c3cccc(Br)c3)nc3ccc(Br)cn23)c(C)c1	3.5	-0.2	0.8	5.1*	3.9	.	3.3	3.5*
COc1ccc(OC)c(CN2CCN(C(=O)CN3C(=O)NC4(CCCC4)C3=O)CC2)c1	-1.6	-1.3	-0.8	4.9*	-0.1	-0.3	-2.2	-0.1
CCn1nccc1C(=O)Nc1ccc(Cl)cn1	-5.0	-0.6	0.6	0.4	1.8	0.1	.	.
C[C@H]1CN(S(=O)(=O)C(C)(C)C)[C@@H](CCO)/C1=C\c1ccccc1	-3.1	-1.3	-2.1	-1.7	-2.5	.	.	.
COc1cccc(N=CNc2cccc(OC)c2)c1	3.6	0.3	1.7	4.7*	9.4	0.7	5.4*	3.4*
CN(C)S(=O)(=O)c1ccc(NC(=O)CN2C(=O)NC(Cc3ccccc3)C2=O)cc1 (stereo not given)	3.0	-1.1	0.1	0.2	2.5	-0.3	.	.
CCc1cccc2c(C(=O)CN3C(=O)NC4(CCc5ccccc54)C3=O)c[nH]c12 (stereo not given)	-4.1	-1.5	-0.5	12.4*	-9.7	-1.2	5.9*	-3.5
SMILES	NR1D1 modulator	ssDAF-12 act	hcDAF12 agonist	DAX1 inh-1	hgDAF12 agonist	DAX1 inh-2	DAX1 conf	SF1 AF2mut Luc
O=C(NCCC1=CCCCC1)C1CCN(S(=O)(=O)c2ccccc2[N+](=O)[O-])CC1	6.5	-1.9	-1.5	-0.8	-2.9	.	.	.
COc1cc2c(cc1NC(=O)CSc1nnc(-c3ccccc3C)n1Cc1ccco1)oc1ccccc12	-11.8	-1.5	0.2	-2.0	3.2	.	.	.
O=C(N[C@H]1/C=C\[C@@H](O)CCCC1)OCc1ccccc1	-4.8	0.6	4.8	7.6*	11.0*	3.1	10.6*	9.1*
O=c1c(Br)c(N2CCCCC2)cnn1-c1ccccc1	1.7	-0.6	3.4	4.6*	13.2*	4.5*	10.5*	8.3*
CCOC(=O)c1cnc2c(-c3ccccc3)cnn2c1N	11.6	0.4	3.5	5.6*	12.0*	3.8	16.7*	11.8*
O=C(NCC1CCCO1)c1cc(-c2ccc(Cl)cc2Cl)on1 (stereo not given)	4.1	0.0	1.5	2.7	8.9	0.1	.	.
CCCCC[C@@H](C)N1C[C@H](COCc2ccccc2)Oc2cc(N3CCC[C@@H]3COC)ccc2S1(=O)=O	-2.3	-0.1	1.6	5.1*	6.9	.	5.7*	4.3*
COc1cc(-n2c(C)nc3cc(C(=O)N4CCCCC4)ccc32)cc(OC)c1OC	-8.1	-1.6	0.5	1.5	0.6	.	.	.
Clc1ccc(-c2cn3cc(Br)ccc3n2)cc1Cl	19.4	3.0*	14.4*	8.0*	23.3*	1.7	12.6*	5.2*
C=CCN1[C@H](CC(C)C)COc2cc(N3CCCC3)ccc2S1(=O)=O	2.5	0.0	-1.9	-1.1	-1.7	.	.	.
CCCCCCCCN1C(=O)[C@@H](CC(=O)N2CCCC2)C[C@@]2(C(=O)OC)C1=C[C@H](C(C)C)O[C@@H]2C1CC1	-1.4	-0.8	0.0	-1.4	-0.2	.	.	.
Nc1cc2[nH]c(=O)c3ccccc3c2cc1[N+](=O)[O-]	-8.3	-0.8	2.0	5.4*	6.9	1.4	0.2	-0.9
